Compounds with a hit are over-represented: about 6.1% of the library has one in this group of screens.
D3 ag = qHTS of D3 Dopamine Receptor Agonist: qHTS | D3R DiscoveRx beta-arrestin cells, luminescence, 90 min | max activation, % | 410,000 compounds, 0.58% hits; in the data active = max activation above about 30%; also: 0% is about no effect
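Agonist mode: compounds and dopamine controls were applied to plated cells for 90 min at 37 degrees C after an overnight attachment at 1500 cells/well. Luminescent read-out followed 30 - 60 minutes at room temperature with DiscoveRx detection reagent.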
DRD3 antagonist = qHTS of D3 Dopamine Receptor Antagonist: qHTS; max response, negative = inhibition, %; D3R cells, DiscoveRx beta-arrestin luminescence, antagonist mode; hits give low values; 360,000 compounds, 2.5% hits; AID 652054, 2013; in the data active = max response below about -50%; also: % is scaled to controls: 0 for no effect and ±100 for the full control effect
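Cells expressing the human receptor were seeded at 1500 cells/well, incubated overnight at 37 degrees C in 5% CO2, then exposed to library compounds with dopamine controls for 90 minutes at 37 degrees C before luminescent detection.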
D1 antag = Antagonist of Human D 1 Dopamine Receptor: qHTS; HEK293 TREx D1 cells, calcium flux, dopamine EC80; hits give low values; activity change, negative = inhibition, % at 10 µM; 360,000 compounds, 3.2% hits; in the data active = activity change below about -30%; also: % is scaled to controls: 0 for no effect and ±100 for the full control effect
Target sequence (P21728 whole entry, looked up): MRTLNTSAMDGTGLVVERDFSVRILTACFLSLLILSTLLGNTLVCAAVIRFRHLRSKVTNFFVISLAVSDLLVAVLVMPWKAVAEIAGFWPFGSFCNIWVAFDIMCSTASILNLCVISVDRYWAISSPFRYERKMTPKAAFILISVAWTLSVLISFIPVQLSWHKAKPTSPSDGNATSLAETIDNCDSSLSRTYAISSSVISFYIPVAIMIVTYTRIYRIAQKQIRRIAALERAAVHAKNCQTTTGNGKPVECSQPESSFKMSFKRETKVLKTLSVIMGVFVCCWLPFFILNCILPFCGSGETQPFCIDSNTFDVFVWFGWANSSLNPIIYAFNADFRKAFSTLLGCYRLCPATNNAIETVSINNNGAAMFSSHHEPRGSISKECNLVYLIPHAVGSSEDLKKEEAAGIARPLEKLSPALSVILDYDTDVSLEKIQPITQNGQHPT
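Using tetracycline-induced force-coupled D1 Hek293 cells and a calcium dye, signals were followed for 180 s after compound, then for 180 s after EC80 dopamine, to detect inhibitors.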
D1 potentiator = Potentiators of Human D1 Dopamine Receptor: qHTS. D(1A) dopamine receptor (Homo sapiens), P21728. HEK293 TREx D1 cells, calcium flux, dopamine EC20 potentiation. potentiation, % at 10 µM. 360,000 compounds, 0.036% hits. AID 504651, 2011; in the data active = potentiation above about 30%; also: 0% is about no effect
D1 ag = Allosteric Agonists of the Human D1 Dopamine Receptor: qHTS; D(1A) dopamine receptor (Homo sapiens), P21728; HEK293 T-REx D1 cells, calcium flux, agonist mode; activation, % at 2 µM; 360,000 compounds, 1% hits; AID 504660, 2011; in the data active = activation above about 30%; also: 0% is about no effect
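Inducible HEK293 T-REx D1 cells, force-coupled to calcium signalling, were plated at 4000 cells/well with tetracycline and held overnight at 30 C. After no-wash calcium dye loading, compound-evoked calcium rise over 180 s flagged agonists.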
* marks the source's active call; other numbers are inactive results; ! = not active in a repeat.

How did COc1ccc(NC(=O)c2cnn(-c3ccccc3)c2C)c(OC)c1 do in these assays?
D3 ag: 0.4; DRD3 antagonist: -61.1*; D1 antag: 5.3; D1 potentiator: -2.0; D1 ag: 2.2

Results for O=C(NCCCn1ccnc1)C(=O)NCC1OCCCN1S(=O)(=O)c1ccc(Cl)cc1 (centres undefined) ?
D3 ag: 2.4; DRD3 antagonist: -3.0; D1 antag: -51.0*; D1 potentiator: -5.1; D1 ag: 0.4

How did COc1cc(Cl)c(NS(=O)(=O)c2ccc3c(c2)CC(C)N3C(=O)C2CCC2)c(OC)c1 (centres undefined) do in these assays?
D3 ag: 1.8; D1 antag: -31.0*; D1 potentiator: -3.9; D1 ag: 14.2

What do the screens show for `COc1cccc(C2=NOC(C(=O)Nc3ccc4c(c3)OCO4)C2)c1` (centres undefined)?
D3 ag: -5.3; DRD3 antagonist: 6.7; D1 antag: -15.8; D1 potentiator: 8.6; D1 ag: 8.1

What do the screens show for `CCOC(=O)c1cccc(NC(=O)COc2nsnc2N2CCOCC2)c1`?
D3 ag: 2.6; DRD3 antagonist: -10.7; D1 antag: -5.7; D1 ag: 25.3

What do the screens show for `CCc1nc2ccccc2c(C(=O)NCc2ccccc2)c1C`?
D3 ag: -3.7; DRD3 antagonist: -2.9; D1 antag: -48.8*; D1 potentiator: -3.2; D1 ag: 1.0

What do the screens show for `Cc1ccc(C(=O)c2cc3ccccc3o2)cc1[N+](=O)[O-]`?
D3 ag: -3.8; DRD3 antagonist: inconclusive; D1 potentiator: -5.6; D1 ag: 2.5

What do the screens show for `Cc1cccc(OCCCCNCc2ccccc2)c1`?
D3 ag: -13.5; DRD3 antagonist: inconclusive; D1 antag: 14.9; D1 potentiator: -3.3; D1 ag: 8.4

How did CC(C)CN1CCN(C(=O)CCc2nnc(Cc3c[nH]c4ccccc34)o2)[C@@H](C)C1=O do in these assays?
D3 ag: -1.7; DRD3 antagonist: 1.3; D1 antag: 4.0; D1 potentiator: -5.6; D1 ag: 0.9

Results for CCCCc1ccc(-n2nc3ccc(NC(=O)c4cc5ccccc5o4)cc3n2)cc1 ?
D3 ag: -28.0; D1 antag: -10.6; D1 potentiator: -0.8; D1 ag: -0.7

What do the screens show for `C#CCOCCOCCOCCNc1nc(N2CCN(C(=O)CCCCCCCCCCNC(=O)Cn3cc(CCCCCN)nn3)CC2)nc(N2CCN(C(=O)CCCCCCCCCCNC(=O)[C@@H](CCSC)n3cc(CCO)nn3)CC2)n1`?
D3 ag: -33.3; DRD3 antagonist: 0.2; D1 antag: 1.5; D1 potentiator: 5.3; D1 ag: 3.0

How did COc1ccc(OCc2nnc(SCC(=O)NNC(=O)c3ccc(C)cc3)n2C)cc1 do in these assays?
D3 ag: -25.0; DRD3 antagonist: -118.3*; D1 antag: 8.4; D1 potentiator: -4.7; D1 ag: 0.7

Results for COc1ccc(C2Nc3ccc4ccccc4c3-c3c2c(=O)oc2ccccc32)cc1 (centres undefined) ?
D1 antag: -3.0; D1 potentiator: 0.1; D1 ag: 4.1

How did CCOc1cc(CNCCSc2nnnn2-c2ccccc2)ccc1OC do in these assays?
D3 ag: -11.6; D1 antag: -10.6; D1 potentiator: -0.8; D1 ag: 30.0*

Results for CCN1CCN(Cc2cccc(Oc3ccccc3)c2)CC1 ?
D3 ag: -27.7; DRD3 antagonist: -52.3*; D1 antag: -1.6; D1 potentiator: -3.3; D1 ag: 8.0

Results for CCOc1ccc(-n2c(C)nc3cc(C(=O)NCCN4CCOCC4)ccc32)cc1 ?
D3 ag: 18.4; DRD3 antagonist: 10.2; D1 antag: 3.0; D1 potentiator: 4.2; D1 ag: 1.2

What do the screens show for `O=C(N/N=C/c1c[nH]c2ccccc12)c1cc(-c2ccc(-c3ccccc3)cc2)n[nH]1`?
D3 ag: 34.9*; DRD3 antagonist: 15.8; D1 antag: 6.0; D1 potentiator: -8.7; D1 ag: 1.5

Results for CCCS(=O)(=O)c1ncc(Cl)c(C(=O)N(Cc2ccccc2)Cc2ccco2)n1 ?
D3 ag: -25.8; D1 antag: -42.6*; D1 potentiator: -2.8; D1 ag: 1.4

How did COc1cc(-c2ccc3sc(-c4ccsc4)c(C#CCO)c3c2)cc(OC)c1OC do in these assays?
D3 ag: 50.2*; DRD3 antagonist: 50.9; D1 potentiator: 4.5; D1 ag: 5.8

How did O=[N+]([O-])c1cc(S(=O)(=O)N2CCOCC2)ccc1N1CCCC1 do in these assays?
D3 ag: 1.2; DRD3 antagonist: -5.0; D1 antag: -30.8*; D1 potentiator: 5.9; D1 ag: 1.1

What do the screens show for `COc1cccc(-c2cc(C(F)(F)F)c3c(N)c(C#N)sc3n2)c1`?
D1 antag: -9.3; D1 potentiator: 16.9; D1 ag: 34.3*

Results for Cc1ccc(N(C)S(=O)(=O)c2nnc(NC(=O)CC(C)C)s2)cc1 ?
D3 ag: 8.9; D1 antag: 7.9; D1 potentiator: -0.9; D1 ag: -0.7

Results for CCCCSc1nc(O)c(C2OC(=O)c3c2ccc(OC)c3OC)c(=O)n1-c1ccccc1 (centres undefined) ?
D3 ag: 0.4; DRD3 antagonist: inconclusive; D1 antag: -33.5*; D1 potentiator: 2.1; D1 ag: 0.7

Results for O=C(O)CCC(=O)c1ccc(C2CCCCCC2)cc1 ?
D3 ag: 10.9; DRD3 antagonist: 1.2

What do the screens show for `O=C(COc1ccc(Br)cc1CNC1CCCC1)Nc1ccccc1`?
D3 ag: -15.5; DRD3 antagonist: -15.0; D1 antag: 10.9; D1 potentiator: -3.2; D1 ag: 34.2*

Results for COc1ccc(OC)c(S(=O)(=O)NCc2cn3c(C)csc3n2)c1 ?
D3 ag: -1.4; DRD3 antagonist: 26.9; D1 antag: -0.5; D1 potentiator: -2.0; D1 ag: 1.7

What do the screens show for `C1=CC2CC1CC2CN1CCN(Cc2ccccc2)CC1` (centres undefined)?
D3 ag: -21.7; DRD3 antagonist: -53.1*; D1 antag: -18.0; D1 potentiator: -4.5; D1 ag: 3.5

Results for O=C(O)c1ccc(CNCc2cccc(Cl)c2)cc1 ?
D3 ag: -1.8; DRD3 antagonist: 5.6; D1 antag: -24.3; D1 potentiator: -4.5; D1 ag: 6.9

What do the screens show for `Cc1ccc(S(=O)(=O)NCCC(=O)NC2CC2)cc1`?
D3 ag: -6.3; DRD3 antagonist: 9.6; D1 antag: 0.6; D1 potentiator: 1.3; D1 ag: 0.3

What do the screens show for `CC1CCN(S(=O)(=O)c2ccc3c(c2)N(CC(=O)NC(C)(C)C)C(=O)CS3)CC1`?
D3 ag: 2.6; D1 antag: 15.9; D1 potentiator: -2.6; D1 ag: 2.6

Results for CCN(CC)C(=O)c1ccc2c(c1)N(Cc1ccccc1F)C(=O)c1ccccc1S2=O (centres undefined) ?
D3 ag: -0.5; D1 antag: 24.4; D1 potentiator: 2.5; D1 ag: 0.9
